# Experimental data: PubChem BioAssay AID651815 (National Center for Advancing Translational Sciences (NCATS), 2012)
# Out of some 2,100 compounds screened, about 1,100 (52%) were called active. Not shown: some 29% with an inconclusive outcome. So high a share suggests a set chosen from earlier hits. The list shows a part of the results. A number with no mark means an inactive call. Calls come from the whole dose curve; as a rule, active = well fitted inhibition curve with a large enough effect; inconclusive = small, poorly fitted or top-dose-only effect; inactive = no such curve, though single readings can be large or run the other way.
# Molecular target: DNA dC->dU-editing enzyme APOBEC-3F (Homo sapiens) (UniProt Q8IUX4)
# Test: qHTS for inhibitors of Vif-A3F interactions: Cherry picks counterscreen; note: nearly all actives have a fitted effect of over 65% in size
# Details: HeLa A3F-eYFP/Vif cells, eYFP fluorescence, 24 h; series mostly up to 46.1 µM; activity, negative = inhibitor: at the top concentration
# Method in brief: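 HeLa cells stably expressing A3F-eYFP and Vif, cultured overnight, then treated 24 h at 37 degrees C with compounds at several concentrations; yellow fluorescence (488 nm Ex/500-530 nm Em) imaged on Acumen; MG132 positive control.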
# % is set by controls: 0 for no effect and ±100 for the full control effect; potency is the fitted concentration of half-maximal effect.
# Chain of DNA dC->dU-editing enzyme APOBEC-3F (Homo sapiens) (Q8IUX4 whole entry, looked up): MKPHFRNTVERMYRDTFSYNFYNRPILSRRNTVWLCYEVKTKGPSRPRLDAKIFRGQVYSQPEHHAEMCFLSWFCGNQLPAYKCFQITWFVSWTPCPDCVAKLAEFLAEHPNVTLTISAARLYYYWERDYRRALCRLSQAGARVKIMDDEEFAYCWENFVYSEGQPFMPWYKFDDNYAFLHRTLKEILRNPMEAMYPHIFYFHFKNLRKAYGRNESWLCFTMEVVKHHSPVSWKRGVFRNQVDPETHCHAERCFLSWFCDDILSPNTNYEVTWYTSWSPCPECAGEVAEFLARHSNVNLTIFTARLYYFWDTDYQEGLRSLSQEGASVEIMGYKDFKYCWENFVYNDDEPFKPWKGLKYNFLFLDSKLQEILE
SMILES,"activity, negative = inhibitor",Potency
CCCOc1ccc(N)cc1N,-4.55%,–
Cc1ccc(/C=N/NC(=O)C2COc3ccccc3O2)s1 (centres undefined),–,4.98 µM (active)
COCCNC(=S)N/N=C(\C)c1ccc(OC(F)F)cc1,10.2%,–
C=C(C(=O)c1ccccc1)C(C(=C)C(=O)c1ccccc1)c1ccc(OC)cc1,–,3.96 µM (active)
CC(C)(C)c1ccc(-c2csc(NC(=O)CN3C(=O)NC4(CCCCC4)C3=O)n2)cc1,-14.8%,–
Cc1nc(CSc2nsc(/C=C/N(C)C)c2C#N)cs1,9.44% [at 36.9 µM],–
COc1ccc(-c2nnc(SCC(=O)NCc3ccccc3)nc2-c2ccc(OC)c(OC)c2)cc1OC,–,5.17 µM (active)
CC1=CC(C)(C)NC(=S)N1c1ccc2ccccc2c1,5.28% [at 36.9 µM],–
CC1CC(C)CN(CC(=O)c2c[nH]c3ccccc23)C1 (centres undefined),–,20.6 µM (active)
C=CCN1C=CC(=C/C=C(/C#N)C(=O)OCC)C=C1,–,4.61 µM (active)
Cc1ccc(-c2nc(SCCOc3ccccc3C)n3[nH]c(=O)cc3n2)cc1,4.56%,–
CCOC1=C2CN(S(=O)(=O)c3ccc(C)cc3)[C@H](c3cccc4ccccc34)C[C@H]2C(C#N)(C#N)C(C#N)(C#N)C1,-5.71% [at 36.9 µM],–
Cc1ccc2c(c1)sc(-c1ccc(N(C)C)cc1)[n+]2C,–,14.6 µM (active)
Cn1c(/C=C/c2ccc([N+](=O)[O-])o2)nc2ccccc2c1=O,–,23.1 µM (active)
CCOC(=O)c1c(NC(=O)CSc2nc3ccc(OC)cc3[nH]2)sc2c1CC(C)(C)NC2(C)C,-11.3%,–
COc1cccc2nccc(/C=C/c3ccc(N(C)C)cc3)c12,–,20.6 µM (active)
CC(C)(C)c1ccc(Cn2c(=O)cnc3ccccc32)cc1,-20.8%,–
CC1CCN(c2ccc3c(c2)S(=O)(=O)c2cccc(C(=O)NCc4cccc(F)c4)c2C3=O)CC1,–,14 µM (active)
O=C(NCc1cc(C(F)(F)F)ccc1Cl)c1cccc2c1C(=O)c1ccc(N3CCOCC3)cc1S2(=O)=O,–,18.4 µM (active)
CCOc1cc(/C=C2\CN(C)C/C(=C\c3ccc(O)c(OCC)c3)C2=O)ccc1O,–,2.5 µM (active)
CN1/C(=C\C=C2/SC(=S)N(CC(=O)O)C2=O)C(C)(C)c2ccccc21,31.2%,–
COc1cccc(-c2ccc3c(N)c(C(=O)c4ccc(Br)cc4)sc3n2)c1,–,23.1 µM (active)
Cc1ccc(S(=O)(=O)N2CCN(C(=O)CSC(=S)N3CCCC3)CC2)c(C)c1,5.96%,–
O=C(O)CSc1c2ccccc2cc2ccccc12,-5.3% [at 36.9 µM],–
O=C1c2ccccc2C(=O)c2c(/C=C/N3CCCCC3)ccnc21,–,18.4 µM (active)
O=C(NCc1ccco1)c1cccc2c1C(=O)c1ccc(N3CCC(Cc4ccccc4)CC3)cc1S2(=O)=O,–,20.6 µM (active)
COc1cc(C(=O)NCC(=O)N2CCN(S(=O)(=O)c3cc(C)ccc3C)CC2)cc(OC)c1OC,–,3.96 µM (active)
CC(CC(=O)Nc1ccc2c(c1)c(=O)n(C)n2-c1ccccc1)c1ccccc1 (centres undefined),–,2.23 µM (active)
O=C(N=c1ccn(-c2nc3ccccc3nc2NS(=O)(=O)c2ccc(Cl)cc2)cc1)c1cccs1,–,16.4 µM (active)
